Assay in all cases: qHTS profiling for inhibitors of Plasmodium falciparum proliferation (AID 504749); further: nearly all actives have a fitted effect of over 60% in size
Common to all, as to conditions: P. falciparum in erythrocytes, SYBR Green DNA, 72 h; series mostly up to 28.7 µM

One experiment concerns DIV17. In short, it runs like this:
(§1)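 Infected RBCs, 0.3% parasitemia/2.5% Hct final; cpd 72 h, 37 C, 5% CO2; lysis buffer with saponin/triton/SYBR Green I, o/n RT dark; FI 485/535; norm. to artemisinin (0.29 uM) and DMSO.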

Another experiment concerns DIV30. In short, it runs like this:
as §1

In a further experiment the test system is Dd2. In short, it runs like this: as §1
The next experiment concerns ECU. Put shortly: as §1
The test system of the next experiment is FAB9. Put shortly:
as §1

The subject of the next experiment is HB3. Put shortly:
as §1

In another experiment the test system is ICS. In short, it runs like this:
as §1

A further experiment has as its system N140. In short, it runs like this:
as §1

In a further experiment the test system is P94_40. Put shortly: as §1
The test system of the next experiment is PAD. Put shortly: as §1
For a further experiment, the system named is PC15. Put shortly: as §1
In another experiment the test system is PC26. Put shortly: as §1
The test system of another experiment is PC49. Put shortly:
as §1

Another experiment relates to SC27B. In short, it runs like this: as §1
In the next experiment the test system is TAB113. In short, it runs like this:
as §1

The test system of another experiment is TAB165. In short, it runs like this: as §1
In the next experiment the test system is GB4. In short, it runs like this: as §1
In another experiment the test system is JCK. Put shortly: as §1
The test system of another experiment is P93_24. In short, it runs like this:
as §1

For the next experiment, the system named is TAB109. Put shortly: as §1

Inconclusive results are not listed. Activity calls are given as the source filed them. The call rests on the fitted dose curve; in most records, active means well fitted inhibition curve with a large enough effect; inconclusive means small, poorly fitted or top-dose-only effect; inactive means flat fitted curve, though single readings scatter.
Potency means the concentration at half of the fitted maximal effect.

With `COc1c(N2C[C@@H]3CCCN[C@H]3C2)c(F)cc2c(=O)c(C(=O)O)cn(C3CC3)c12`, the Potency entry in the experiment with DIV17, with DIV30, with Dd2, with ECU, in the experiment with FAB9 and in the experiment with HB3 was “inactive” each time. Also, the Potency result in the experiment on ICS, in the experiment with N140, in the experiment on P94_40, in the experiment with PAD, in the experiment on PC15 and in the experiment with PC26 was “inactive” each time. Also, the Potency result with PC49, in the experiment with SC27B, with TAB113 and in the experiment with TAB165 was “inactive” throughout.

Take `Nc1ccn([C@@H]2CS[C@H](CO)O2)c(=O)n1`: the Potency entry in the experiment on DIV17, in the experiment on DIV30, in the experiment with Dd2, in the experiment on ECU, in the experiment with FAB9 and in the experiment with GB4 was “inactive” throughout. Moreover, the Potency entry in the experiment with HB3, in the experiment with ICS, in the experiment with JCK, with N140, in the experiment with P93_24 and in the experiment on P94_40 was “inactive” each time. Besides, the Potency entry in the experiment on PAD, in the experiment on PC15, with PC26, in the experiment on PC49, in the experiment with SC27B and in the experiment on TAB109 was “inactive” in each case. The Potency result in the experiment on TAB113 and in the experiment on TAB165 was “inactive” in each case.

In the case of `CN1c2cc(O)c(N=NC(N)=O)cc2CC1S(=O)(=O)O` (centres undefined), the Potency result in the experiment on DIV17, in the experiment with DIV30, in the experiment on Dd2, in the experiment with ECU, with FAB9 and in the experiment on GB4 was “inactive” in each case. The Potency result with HB3, in the experiment with ICS, with JCK, in the experiment with N140, with P93_24 and with P94_40 was “inactive” throughout. For the same compound, the Potency entry in the experiment on PAD, in the experiment with PC15, in the experiment on PC26, in the experiment with PC49, in the experiment on SC27B and with TAB109 was “inactive” in each case. For the same compound, the Potency entry in the experiment with TAB113 and in the experiment with TAB165 was “inactive” throughout.

Regarding `O=c1[nH]c(=O)n(C2CCCO2)cc1F` (centres undefined), the Potency result with DIV17, in the experiment with DIV30, with Dd2, in the experiment on ECU, in the experiment on FAB9 and in the experiment with GB4 was “inactive” each time. In addition, the Potency result in the experiment with HB3, in the experiment on ICS, with JCK, with N140, with P93_24 and in the experiment with P94_40 was “inactive” throughout. The Potency entry in the experiment with PAD, in the experiment on PC15, in the experiment on PC26, with PC49, in the experiment with SC27B and with TAB109 was “inactive” each time. The Potency entry with TAB113 and in the experiment on TAB165 was “inactive” in each case.

Regarding `C[C@H]1C[C@@H]2[C@@H]([C@@H](O)C[C@@]3(C)[C@H]2CC[C@]3(O)C(=O)CO)[C@@]2(C)C=CC(=O)C=C12`, the Potency result in the experiment with DIV17, with DIV30, in the experiment with Dd2, in the experiment with ECU, in the experiment with FAB9 and in the experiment on GB4 was “inactive” throughout. The Potency entry with HB3, with ICS, in the experiment on JCK, in the experiment on N140, in the experiment with P93_24 and with P94_40 was “inactive” each time. For the same compound, the Potency result in the experiment with PAD, in the experiment on PC15, in the experiment with PC49, with SC27B, in the experiment on TAB109 and in the experiment with TAB113 was “inactive” in each case. In addition, the Potency result in the experiment with TAB165 was “inactive”.

Turning to `CC=CC1=C(C(=O)O)N2C(=O)[C@H](NC(=O)[C@H](N)c3ccc(O)cc3)[C@@H]2SC1`, the Potency result in the experiment on DIV30, in the experiment with Dd2, with ECU, in the experiment with FAB9, in the experiment on GB4 and with HB3 was “inactive” in each case. The Potency result with ICS, in the experiment with JCK, in the experiment on N140, with P93_24, with P94_40 and in the experiment with PAD was “inactive” in each case. The Potency entry in the experiment with PC15, with PC26, in the experiment with PC49, in the experiment with SC27B, with TAB109 and in the experiment with TAB113 was “inactive” in each case. Further, the Potency entry in the experiment with TAB165 was “inactive”.

On to `COc1cc(C(=O)NS(=O)(=O)c2ccccc2C)ccc1Cc1cn(C)c2ccc(NC(=O)OC3CCCC3)cc12`, for which the Potency result with ECU, in the experiment with FAB9, in the experiment on HB3, in the experiment with JCK, with N140 and with P93_24 was “inactive” in each case. Besides, the Potency result in the experiment with PAD, with PC15, in the experiment on PC49, in the experiment with TAB109 and in the experiment on TAB165 was “inactive” in each case. Further, the Potency in the experiment with P94_40 is 12600 nM (active).

In the case of `Nc1ccn([C@@H]2O[C@H](CO)[C@H](O)C2(F)F)c(=O)n1`, the Potency is 953 nM (active) with DIV17; 2690 nM (active) in the experiment on DIV30; 1780 nM (active) in the experiment on Dd2; 5010 nM (active) in the experiment on ECU; 1410 nM (active) in the experiment on FAB9; 953 nM (active) in the experiment with GB4. Besides, the Potency is 3980 nM (active) with HB3; 3980 nM (active) in the experiment on ICS; 1120 nM (active) with N140; 316 nM (active) in the experiment on P93_24; 316 nM (active) with P94_40; 708 nM (active) in the experiment on PAD. Also, the Potency is 4780 nM (active) in the experiment with PC26; 708 nM (active) in the experiment with PC49; 3980 nM (active) in the experiment on SC27B; 5010 nM (active) with TAB109; 3980 nM (active) in the experiment with TAB113; 3980 nM (active) in the experiment on TAB165.

(Values after PubChem BioAssay (NCATS).)
